Bioassay records from PubChem BioAssay.
Most compounds without a hit are left out; they make up all but 4.7% or so of the library.
eIF4H inh – inhibitors of RNA binding by human eIF4H | Q15056 | eIF4H fluorescence polarization binding assay | inhibition, % at 35 µM | actives 0.94% (n = 290,000) | AID 2012;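 note: calls also rest on retests at 20 µM and on dose response follow-up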
PABP1 MLLE inh – inhibitors of microRNA-mediated deadenylation, human PABP1 MLLE binding | P11940 | GST-MLLE / FITC-PAM2 fluorescence polarization | inhibition, % at 20 µM | actives 0.36% (n = 360,000) | AID 588489; in the data active = inhibition above about 35%, passing the limit was not always enough;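 note: plate controls were DMSO wells with GST-MLLE for no effect and wells lacking GST-MLLE protein for full effect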
Target sequence (P11940 whole entry, looked up): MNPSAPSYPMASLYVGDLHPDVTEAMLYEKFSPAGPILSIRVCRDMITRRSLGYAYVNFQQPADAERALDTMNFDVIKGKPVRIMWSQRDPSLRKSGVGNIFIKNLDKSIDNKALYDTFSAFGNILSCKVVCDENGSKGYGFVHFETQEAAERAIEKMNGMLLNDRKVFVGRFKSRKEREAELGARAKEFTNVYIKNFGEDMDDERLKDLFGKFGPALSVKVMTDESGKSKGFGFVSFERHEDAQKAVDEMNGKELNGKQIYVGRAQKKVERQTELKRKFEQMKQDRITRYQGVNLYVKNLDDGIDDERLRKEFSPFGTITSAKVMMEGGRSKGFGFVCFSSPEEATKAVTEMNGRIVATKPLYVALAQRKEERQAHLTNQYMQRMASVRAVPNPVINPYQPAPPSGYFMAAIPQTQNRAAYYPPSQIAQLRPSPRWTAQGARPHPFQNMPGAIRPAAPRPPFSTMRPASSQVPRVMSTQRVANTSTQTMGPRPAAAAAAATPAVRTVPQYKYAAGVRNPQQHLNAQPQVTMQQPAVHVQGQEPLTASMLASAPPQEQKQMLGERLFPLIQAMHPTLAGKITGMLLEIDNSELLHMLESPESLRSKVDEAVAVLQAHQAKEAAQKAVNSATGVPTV
Efflux pump mplx – antifungal efflux pump inhibition, Nile Red retention; S. cerevisiae Candida pump triplex; inhibition, % at 10 µM; actives 0.44% (n = 330,000); AID 485275;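 active = plate passing quality check with inhibition over a set limit, or well fluorescence over plate mean plus 4 SD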;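 note: Nile Red retained in pooled yeast measured as flow cytometry median fluorescence; 0% = buffer negative control and 100% = Enniatin B positive control; higher means more Nile Red kept so more efflux inhibition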
UBC9 SUMO inh – blocks human SUMOylation mediated by UBC9; P63279; HTRF SUMOylation assay, SAE1/SAE2 + UBC9, in vitro; inhibition, % at 35 µM; actives 0.36% (n = 290,000); AID 2006; in the data active = inhibition above about 50%, passing the limit was not always enough; inconclusive = no clear call, values can overlap the other calls
ALR H2O2 inh – inhibitors of human sulfhydryl oxidase ALR; P55789; purified ALR, DTT oxidation, H2O2 HRP-luminol luminescence; inhibition, % (concentration not given with the values); actives 3.8% (n = 290,000);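 active = mean replicate inhibition above about 79%, with every replicate also reaching it, limit read from the data; inconclusive = only one of the two criteria met; inactive = mean below limit and not every replicate reaching it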
PABP polyA inh – blocks human PABP binding to poly(A) RNA; fluorescence polarization; inhibition, % at 35 µM; actives 1% (n = 290,000); AID 2014;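 note: calls also rest on retests at 20 µM and on dose response follow-up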
* = called active by the depositor; ? = inconclusive; . = no result shown; + = active, no number. Unless noted, the rule behind the calls is not given here.

SMILES	eIF4H inh	PABP1 MLLE inh	Efflux pump mplx	UBC9 SUMO inh	ALR H2O2 inh	PABP polyA inh
CC(C)N(C(=O)N1CCN(c2ccnc3cc(Cl)ccc23)CC1)C(C)C	-2	3	.	-16	.	-9
O=C(COc1ccc(F)c(Cl)c1)Nc1ccc(N2CCOCC2)cc1	.	5	0	.	8	.
CCn1nc(C)c(CNC(=O)Nc2ccccc2C(=O)OC)c1C	0	4	0	5	96*	12
COC(=O)c1ccccc1S(=O)(=O)N1CCC(C(=O)NCc2ccccn2)CC1	.	14	.	.	.	.
CN(CC1COc2ccccc2O1)C(=O)CSc1ncccn1 (stereo not given)	.	5	0	.	-2	.
C=CCn1c(SCC(=O)Nc2ccccc2C)nc(O)cc1=O	-4	12	0	-7	92*	4
COc1ccc(N2CCN(CCCNC(=O)C3CCCN(S(=O)(=O)c4cnc[nH]4)C3)CC2)cc1 (stereo not given)	7	-1	0	11	87*	8
COc1cc(/C=N/Nc2nc3ccccc3[nH]2)cc(OC)c1O	-4	-67	0	8	99*	10
COc1ccc(-n2nc(C(=O)O)nc2-c2ccccc2)cc1	0	-2	0	-2	100*	7
O=C(O)CN1C(=O)/C(=C/c2ccccc2Cl)Oc2ccccc21	-53	8	0	30	4	-1
C=Cc1ccc(C(=O)N2CCCC(Nc3ccc4c(c3)OCCO4)C2)cc1 (stereo not given)	0	-4	.	12	.	-7
O=C(COC(=O)/C=C/c1cccc(Br)c1)NC1CCCC1	.	-18	0	.	-1	.
c1ccc(N/N=C2\CCCc3ccccc32)nc1	0	6	1	17	41	-5
Oc1ccc(NCc2ccccc2OCc2ccccc2)cc1	88*	-8	0	26	9	+
O=C(CSc1nc2c(c(=O)n1-c1ccc(Br)cc1)SCC2)Nc1nccs1	4	18	0	-24	99*	1
CCN1C(=O)/C(=C2/Sc3ccccc3N2CC)S/C1=N\c1ncn[nH]1	?	-46	0	1	98*	?
CSc1nsc(SCC(=O)Nc2cccc(C(=O)O)c2)n1	1	9	0	-7	7	-2
CC1Cc2cc(-c3csc(N)n3)ccc2O1 (stereo not given)	-5	14	0	-2	.	2
CC(=O)c1ccc(NC(=S)NC(=O)/C=C/c2ccco2)cc1	62*	26	0	20	53	28*
COc1ccc(C(=O)/C=C/Nc2ccc(S(=O)(=O)Nc3onc(C)c3C)cc2)cc1	-4	0	0	8	97*	-7
CCN1CCN(Cc2ccc(NC(=O)Nc3ccc(SC)cc3)cc2)CC1	-2	1	0	2	96*	-9
O=c1[nH]c(C2CCN(S(=O)(=O)c3ccc(S(=O)(=O)NC4CC4)cc3)CC2)nc2c1nnn2Cc1ccccc1	9	16	0	-5	-13	6
O=C1OC(Nc2cc(Br)cc3cccnc23)c2ccccc21 (stereo not given)	65*	8	0	88*	20	+
COc1ccc(NC(=S)NNC(=O)c2ccco2)c(OC)c1	-1	-5	0	11	77*	-7
CC(=O)/C=N/Nc1ccccc1	-6	-7	0	10	-6	-4
SMILES	eIF4H inh	PABP1 MLLE inh	Efflux pump mplx	UBC9 SUMO inh	ALR H2O2 inh	PABP polyA inh
Cc1cc2c(Nc3cccc(O)c3)ncnc2s1	5	7	0	2	99*	11
COc1cccc(CNc2ccc3c(c2)ncn3C(C)C)c1OC	7	0	0	0	92*	-7
O=C(Nc1ccc(N2CCOCC2)cc1)c1cnsn1	-16	-4	.	-10	.	-5
Cc1ccccc1-c1nc(CS(=O)CC(=O)NC2CCCC2)c(C)o1 (stereo not given)	-3	22	0	7	99*	-2
CC(C)(C)OC(=O)N1CCC(NC(=O)c2ncn(Cc3ccccc3)c2C(=O)NC2CCN(C(=O)OC(C)(C)C)CC2)CC1	.	5	1	.	-3	.
O=C(Nc1ccc2nc3n(c(=O)c2c1)CCCCC3)c1c(F)ccc([N+](=O)[O-])c1F	-8	12	1	5	6	4
O=C(NCc1cccnc1)Nc1ccc2c(c1)OCO2	0	3	0	-10	-5	-12
CCOC(=O)c1sc(=S)n(-c2ccc3c(c2)OCO3)c1N	1	40*	0	-29	0	12
Cc1ccc2cc(CN(CCO)Cc3nnnn3Cc3ccc(F)cc3)c(=O)[nH]c2c1	3	-3	0	8	-37	-5
O=C1CSC(c2cccc([N+](=O)[O-])c2)N1c1ccccc1 (stereo not given)	6	3	0	-2	98*	-24
CCOc1ccc(Nc2nc(Cc3nnc(SCC(=O)O)o3)cs2)cc1	48*	-54	0	17	87*	62
CCn1nc([N+](=O)[O-])c2c(-c3nc4ccccc4o3)c(N)n(CCCOC)c2c1=O	70*	11	0	0	57	52*
O=C(N/N=C/c1ccncc1)c1cccc(NC(=O)c2ccc(Cl)cc2)c1	-62	-4	0	62*	-7	20
CC(=O)c1c(NCc2ccccc2)nc(=O)n(-c2ccccc2)c1C	-4	-6	0	13	0	5
CN(C)c1ccc([C@@H]2[C@@H]([N+](=O)[O-])[C@H]3C=Cc4ccccc4N3[C@H]2C(=O)c2ccc(Cl)cc2)cc1	4	-96	0	28	-4	44
Cc1cc(C)c2c(=O)[nH]c(=O)n(Cc3ccccc3)c2n1	103*	-74	0	10	-10	96*
CCOC(=O)c1ccc(NC(=O)CSc2nc3c(c(=O)n2CC)SC(C)C3)cc1 (stereo not given)	1	7	0	2	99*	-2
CCN(CC)C(=O)COc1ccc2oc(-c3ccco3)cc(=O)c2c1	17	1	0	53*	.	13
COc1ccc(C(=O)NC(=S)Nc2ccc(S(=O)(=O)Nc3cc(OC)nc(OC)n3)cc2)cc1	-11	22	0	1	32	14
CC1(C(=O)Nc2cccc(OC(F)(F)F)c2)Cc2c(-c3ccc(C(N)=O)cc3)ccnc2O1 (stereo not given)	.	-3	.	.	.	.
CC(C)CC(=O)Nc1nnc(S(=O)(=O)N2CCc3ccccc32)s1	4	-1	1	9	.	-11
CC(=O)c1ccc2oc3ccccc3c(=O)c2c1	-8	-13	0	9	-10	2
NC(N)=NS(=O)(=O)c1ccc(NC(=S)NC(=O)/C=C/c2ccco2)cc1	88	2	1	72	.	+
CCOC(=O)c1ccc(CC(=O)c2ccc(O)cc2O)o1	3	-11	0	21	26	7
